How the values were obtained:
Assay in all cases: PBM binding z-score (relative to random genomic background probes); higher = stronger binding; sequences stand for … in GC…GCGATTGACAGCGTAGAATGAAGG
[1] = system: PPARg:RXRa DBDmut IVT, anti-RXR (DBD mutation: RXRa K156A/R161A, NR concentration 270 nM, RXRa partner concentration 90 nM)
Procedure, shortened: (§1)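 Scanned fluorescence from custom Agilent 4×180K protein-binding microarrays was regression-normalized. Binding z-scores use random background probes as reference. Ligand-free nuclear receptor dimers were incubated on the arrays for 1 h and detected with antibodies against each partner (one per run).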

[2] = system: PPARg:RXRa IVT, anti-PPARg (NR concentration 270 nM, RXRa partner concentration 90 nM)
Procedure, shortened: as §1

[3] = system: PPARg DBDmut:RXRa IVT, anti-PPARg (DBD mutation: PPARg1 K132A/R137A, NR concentration 270 nM, RXRa partner concentration 90 nM)
Procedure, shortened: as §1

[4] = system: PPARg DBDmut IVT, anti-PPARg (DBD mutation: PPARg1 K132A/R137A, NR concentration 270 nM)
Procedure, shortened: as §1

[5] = system: PPARg homodimer (NR concentration 180 nM)
Procedure, shortened: as §1

[6] = system: PXR:RXRa (NR concentration 270 nM, RXRa partner concentration 90 nM)
Procedure, shortened: as §1

[7] = system: PXR homodimer (NR concentration 270 nM)
Procedure, shortened: as §1

[8] = system: RARa:RXR (NR concentration 270 nM, RXRa partner concentration 90 nM)
Procedure, shortened: as §1

[9] = system: RARa homodimer (NR concentration 270 nM)
Procedure, shortened: as §1

| Sequence | PBM binding z-score [1] | PBM binding z-score [2] | PBM binding z-score [3] | PBM binding z-score [4] | PBM binding z-score [5] | PBM binding z-score [6] | PBM binding z-score [7] | PBM binding z-score [8] | PBM binding z-score [9] |
| --- | --- | --- | --- | --- | --- | --- | --- | --- | --- |
| ACTAGTTGCTCAGCTGAGGTCACACACAATTCGG | 0.944 | 1.76 | 0.496 | 1.18 | 1.91 | 4.3 | 1.44 | 4.26 | 0.561 |
| CGAACTAGGTCAGAACAGTACAGTGAAGGATGAT | 7.19 | 7.31 | 2.36 | 3.58 | 1.14 | 0.921 | 0.234 | 0.873 | 0.291 |
| CGTCTAAGGTCAAGGTCAGTGAAAGAGACTCGAA | 4.02 | 4.78 | 0.613 | 0.471 | 4.29 | 5.41 | 1.4 | 5.75 | 2.57 |
| CAGCCTAGGTGAGGGCCAGTATAGGAGGAACGTT | 0.681 | 0.776 | -0.889 | -1.52 | -0.00134 | -0.652 | -0.633 | -0.402 | -0.758 |
| CCTGCTAGGTCTATGGTCAGCTAAAGCAGCTCGC | -0.291 | -0.225 | -0.749 | -1.11 | -0.133 | -0.569 | -0.846 | -0.37 | -0.766 |
| CCTACTGGGCCACGAAAGGTAATTGATTCAGTGA | 5.29 | 5.07 | 0.766 | -0.144 | 0.00713 | -0.257 | -0.335 | -0.102 | 0.0551 |
| CCTTACCGGTCAAGGTTATAGCACGGGTGGTACG | -0.499 | 0.825 | -0.737 | -0.375 | 1.58 | 1.16 | 0.299 | 1.3 | 0.889 |
| CCTAGCAGGCCAATCGGGGTCACTCAAGGCTTGA | 2.04 | 3.14 | -0.484 | -1.21 | 3.42 | 6.01 | 1.7 | 6.08 | 0.0938 |
| CGTCCAAGGTCAAAGGTCAGCGAAGAGATGACGG | 4.17 | 6.07 | 0.648 | 0.832 | 4.17 | 7.19 | 1.93 | 8.63 | 2.3 |
| GCTGCAAGGTCAACTGATGGTCAGCTAAAGCTCG | 3.15 | 3.5 | 0.338 | -0.136 | 2.93 | 4.58 | 0.331 | 5.36 | 0.743 |
| CTCGAAAGGTCGGTTGAGGTGACTATACGGATAA | 0.163 | 1.15 | 0.145 | 0.106 | 0.89 | 3.61 | 0.00293 | 2.11 | 0.415 |
| AATACAGGGACATCGTAGGCCAGAGTACGCACAG | -0.376 | 0.372 | 0.226 | 0.0255 | -0.207 | -0.16 | 0.0295 | -0.225 | 0.123 |
| TAGCCTAGGTCAGATCGGGGCAGTATACGCTATA | 1.23 | 1.66 | 0.079 | -0.613 | -0.167 | 1.89 | -0.84 | 0.828 | -0.404 |
| ACTAGTTGGTAAGCTGAGGTCACACACAATTCGG | 0.595 | 1.93 | 1 | 0.246 | 2.25 | 4.72 | 1.85 | 4.42 | 1.2 |
| CCTACTGGGCCATTCAGAGGACATTGATCATATG | 4.5 | 3.41 | 0.559 | -0.35 | -0.295 | -0.327 | 0.096 | -0.457 | -0.467 |
| CGTGCAAGGTCAGAGAGGTCAGTGAATGCCGAGT | 2.79 | 3.68 | 0.231 | -0.338 | 2.85 | 6.05 | 11.2 | 5.42 | 0.698 |
| CCCCGGAGGACAGAAGGTCAGAGCTGTCCGCTTT | -0.634 | -0.0521 | -2.12 | -1.93 | 1.56 | 1.25 | -0.156 | 1.87 | 0.0931 |
| ATCTCTAGGTAAAGTTCATTGAAAGATCGATAGA | 2.31 | 2.83 | 2.23 | 2 | 2.58 | 4.46 | 5.32 | 2.76 | 2.29 |
| AGTCAAATTTCATCTAGGTAACGTAAGATATGCT | 0.205 | 2.04 | 1.11 | 1.49 | 0.098 | -0.111 | -0.176 | 0.369 | 0.837 |
| CAAAATAGGTCAAGGTCAAAGTCGGTTTGTGCCA | 7.7 | 8.26 | 1.72 | 1.63 | 4.28 | 5.51 | 2.04 | 5.42 | 1.28 |
| CGTCAAAGTTCAAGGTTACGTAACAGAAAGCAGC | 0.998 | 2.75 | 1.55 | 1.22 | 2.53 | 4.66 | 2.48 | 4.11 | 1.38 |
| GCTGCTAGGTCAGGTTGGTCGGCTAACGGGTACG | 2.56 | 1.97 | -0.279 | -0.788 | 0.576 | -0.127 | -0.593 | 0.317 | -0.865 |
| TCTAGGAGGACACGAAGGTCAGAGCTTTCCAGAG | 1.91 | 1.99 | -0.157 | -1.05 | 0.55 | 1.72 | 0.568 | 1.83 | -0.482 |
| CCTACTGGGCGAAGGTCATTGATCAGTCAAAGCA | 0.342 | 2.33 | -1.21 | -0.935 | 2.36 | 3.04 | 0.36 | 3.75 | -0.327 |
| CAACCTAGGTCACGAAAGGTCAAAGTCGAATGAC | 5.05 | 6.58 | 1.6 | 1.91 | 4.46 | 7.28 | 2.49 | 6.93 | 1.71 |
| CAAACTAGGTCAAAGGTCAAAGTAGAGCCAACCA | 8.23 | 9.26 | 5.64 | 3.48 | 4.85 | 7.02 | 2.18 | 8.45 | 2.42 |

— the supplement of paper PMC6555819
